# Several values for one entry are separate records, joined by “and”; a condition that tells them apart may be missing. Identical values can stand only once. This is part of a sample that, as a whole, favours compounds with a hit. Of some 83,000 tested, about 20% had one in any assay.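 Compound tested at a single concentration for 48 hours in 96-well plates; a percent growth value below 10 was scored as active.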 Values without a mark were called inactive. Activity calls are given as the source filed them.
# System: MDA-MB-468 breast
# Assay: NCI-60 one-dose screen, 48 h (100 = growth as untreated, 0 = no growth, -100 = all killed)
# Settings: 10 µM unless noted
row,Structure (SMILES),growth
1,CSc1nn2c(-c3ccc4ccccc4c3)ccnc2c1C#N,41.3%
2,COc1ccc(/C=N\NC(=O)CN2CCN(c3cc4c(cc3F)c(=O)c(C(=O)N/N=C/c3ccc(OC)cc3)cn4C3CC3)CC2)cc1,84.3%
3,Clc1ccc(OCc2nc(-c3ccccc3)n[nH]2)c(Cl)c1,99.1%
4,COc1ccc(-c2cn3c(-c4ccc(OC)cc4)cnc3c(Oc3ccc4c(C)cc(=O)oc4c3)n2)cc1,43.9%
5,COc1ccc(CN2c3ccccc3Sc3ccccc32)c(C(F)(F)F)c1,18.8%
6,Clc1ccc2c(c1)nnn1c3ncccc3c(Br)c21,76.1%
7,CCCC(CCC)NCC(O)c1cc(-c2ccc(C(F)(F)F)cc2)nc(C(F)(F)F)c1 (stereo unspecified),-91.6% (active)
8,C[C@@H]1C(=O)[C@@H]2C[C@@H](O)[C@@H](O)C[C@]2(C)[C@H]2CC[C@@]3(C)C(=C12)CC[C@@H]3[C@@](C)(O)[C@H](O)CCC(C)(C)O,103%
9,CCS/C(Nc1ccccc1)=C(\C#N)C(=O)Nc1ccc(OC)cc1,-2.63% (active)
10,CC(C)CCCC(=O)O,90.8%
11,CC(C)(C)c1nn(-c2ccccc2)c2c1C(=O)CSC(c1ccc3c(c1)OCO3)N2 (stereo unspecified),120%
12,COc1ccc(NC(=S)NNc2ccc(-c3ccc(OC)c(OC)c3)nn2)cc1,109%
13,COC(=O)C(CC(=O)c1ccc(-c2ccccc2)cc1)c1ccccc1 (stereo unspecified),52.5%
14,O=C(Nc1ccc2[nH]c3ccccc3c2c1)c1ccccc1Cl,44.8%
15,C#CCOc1cccc(-c2ncc3cc(NC(=O)CCl)ccc3n2)c1,-60.6% (active)
16,O=C(/C(=N/O)c1ccccc1)c1ccccc1,93.1%
17,CNC(=O)c1cc(Oc2ccc3nc(NC(=O)c4ccc(CN5CCCN(C)CC5)c(C(F)(F)F)c4)sc3c2)ccn1,8.05% (active)
18,FC(F)(F)c1cc(NC2=NCCN=C(Nc3cc(C(F)(F)F)cc(C(F)(F)F)c3)SS2)cc(C(F)(F)F)c1,23.6%
19,Nc1nc(N)c2cc(S(=O)(=O)c3ccccc3)ccc2n1,49.9% and 57.7%
20,COc1cc(-c2nn(-c3ccc(NC(=O)c4ccc(Cl)c(C(F)(F)F)c4)cc3)cc2-c2ccncc2)ccc1Cl,26%
21,CC(C)c1ccc(NCc2cn(-c3ccc(C(=O)O)cc3)nc2-c2cc(C(F)(F)F)cc(C(F)(F)F)c2)cc1,102%
22,COc1ccc(/C(=C/c2cc(OC)c(OC)c(OC)c2)[N+](=O)[O-])cc1,-75.2% (active)
23,Cc1ccc(C(=O)Nc2ccc(CN3CCN(C)CC3)c(C(F)(F)F)c2)cc1C#Cc1cnc(N)c2ccc(F)cc12,-79.2% (active)
24,C=C(C)[C@@H]1CC[C@]2(C(N)=O)CC[C@]3(C)[C@H](CC[C@@H]4[C@@]5(C)CC[C@H](O)C(C)(C)[C@@H]5CC[C@]43C)[C@@H]12,-56% [100 µM] (active)
25,CN(C)c1ccc2c(c1)/C(=N/O)c1ccccc1-2,76.9%
26,O=S(=O)(Nc1cc(Sc2nc3ccccc3s2)c(O)c2ccccc12)c1ccc2ccccc2c1,-0.0972% (active)
